Screening results (PubChem BioAssay)
KB-3-1 cytotox: KB-3-1 parental cell cytotoxicity | KB-3-1 viability, CellTiter-Glo ATP luminescence, 72 h | Potency, µM (highest dose often 46.1 µM), usual class: cytotoxic | 400,000 tested, 1.4% active | AID 1347075; further: nearly all actives have a fitted effect of over 60% in size
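Parental KB-3-1 adenocarcinoma cells in phenol-red-free DMEM with 10% FBS were pin-treated with compounds at several concentrations, incubated 72 h at 37 °C, and viability read by CellTiter-Glo luminescence; concentration-effect curves were fitted after normalization.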
HT1080 IDH1KD tx: kills HT-1080 cells with IDH1 knockdown; HT-1080 IDH1 knockdown viability, ATP luminescence, 48 h; 360,000 tested, 2% active; Potency, µM (doses to about 46.1 µM), inactives show at the top dose activity, negative = toxicity, hits mostly cytotoxic; AID 686971;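 further: 0% = DMSO wells and -100% = cell-free medium wells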
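After a 2 h attachment period, IDH1KD HT-1080 cells took pin-transferred compound for 48 h at 37 °C; ATP-based luminescence after 10 min room-temperature reagent incubation reported viability.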
KB-V1 cytotox: KB-V1 MDR subline cytotoxicity; KB-V1 MDR cells viability, CellTiter-Glo, 72 h; Potency, µM (titrated, usually from 46.1 µM), actives largely listed as cytotoxic; 400,000 tested, 3.4% active; further: nearly all actives have a fitted effect of over 60% in size
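Compound-treated KB-V1 multidrug-resistant cells, 72 h, 37 degrees C; viability by CellTiter-Glo. Fitted qHTS curves give the values.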
DT40 TDP1 no CPT: qHTS for Inhibitors of human tyrosyl-DNA phosphodiesterase 1 (TDP1): qHTS in cells in absence of CPT. DT40 Tdp1-/- hTDP1 cells, no CPT, ATP luminescence, 48 h. Potency, µM (series often up to 46.2 µM), without a hit: at the top dose activity change, negative = growth inhibition, most hits filed as inhibitors. 420,000 tested, 15% active. AID 686978, 2013; further: nearly all actives have a fitted effect of over 55% in size
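Camptothecin absent (DMSO only). Human TDP1-complemented DT40 knockout cells, 400 cells/well, 37 °C for minimum 48 hr; ATP measured via CellTiter-Glo, 30 min dark incubation, luminescence.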
TDP1 cell CPT: growth inhibition of DT40 Tdp1-/-;hTDP1 cells with camptothecin (screen for TDP1 inhibitors); chicken DT40 Tdp1-/-;hTDP1 cells + 20 nM CPT, ATP luminescence, 48 h; Potency, µM (titrated, usually from 46.2 µM), for inactives: at the highest dose activity change, negative = growth inhibition, hits mostly inhibitors; 420,000 tested, 12% active; further: nearly all actives have a fitted effect of over 55% in size
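Cell growth measured by CellTiter-Glo luminescence after a minimum 48 h, 37 C compound exposure with 20 nM CPT in Tdp1-knockout DT40 cells stably expressing hTDP1, seeded 400/well; qHTS titration format.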
HT1080NT lethal: kills 2HG-producing HT-1080-NT fibrosarcoma cells; HT-1080-NT fibrosarcoma viability, CellTiter-Glo ATP luminescence, 48 h; 360,000 tested, 1.6% active; Potency, µM (series often up to 46.1 µM), without a hit: at the top dose activity, negative = less viability, actives largely listed as cytotoxic; AID 686970;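 further: NT is the 2HG producing partner of a matched IDH1 knockdown line; 0% = DMSO-treated cells and -100% = media-only wells without cells; nearly all actives have a fitted effect of over 55% in size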
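Compounds were tested in concentration-response format on HT-1080-NT cells for 48 hours at 37 degrees C. Cell viability came from CellTiter-Glo luminescence; curves were classified by r2, response magnitude and activity.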
Active calls of the source: *; i = inactive; ? = inconclusive; . = no result shown. Compounds with a hit are over-represented: about 19% of the library has one in this group of screens. The call rests on the fitted dose curve; in most records, active means well fitted curve in the direction sought with a large enough effect; inconclusive means small, poorly fitted or top-dose-only effect, or another doubt; inactive means no such curve, though single readings can be large; an effect the other way counts as inactive or inconclusive. Unless noted, on the % scale 0 is the no-effect control and ±100 the full control effect; potency means the concentration at half of the fitted maximal effect.

SMILES | KB-3-1 cytotox | HT1080 IDH1KD tx | KB-V1 cytotox | DT40 TDP1 no CPT | TDP1 cell CPT | HT1080NT lethal
Oc1ccc(N=Nc2ccc3c(c2)OCCO3)c2cccnc12 | ? | 1.3µM* | ? | 1.6µM* | 1.3µM* | ?
CCOc1ccc(C(=O)NC2CCN(C(=O)Nc3ccc(F)cc3)CC2)cc1 | i | 19% | i | -12% | 11% | 20%
Cc1cc(C)c(/C=C/c2onc(C)c2S(=O)(=O)N2CCC(C(=O)N3CCN(c4ccccc4)CC3)CC2)c(C)c1 | . | . | . | 13µM* | 16µM* | .
Clc1ccc2nc(C3CCCCC3)c(Cc3ccccc3)n2c1 | i | 0% | i | -28% | -7% | 1%
O=C(OCc1ccccc1)N1CCC2CC1c1cc(-c3ccc4c(c3)OCO4)ccc12 (centres undefined) | i | 3% | i | ? | 15µM* | -3%
CCN(C(=O)CN1C(=O)NC(c2ccccc2)(c2ccc(C)c(C)c2)C1=O)C1CCCCC1 (centres undefined) | ? | ? | i | ? | 16µM* | ?
COC(=O)c1ccc2nc(-c3ccc(F)cc3)c(Cc3cccc(F)c3)n2c1 | ? | 12% | ? | -28% | -28% | 1%
CCOC(=O)c1sc(NC(=O)c2ccncc2)c(C#N)c1C | 4.1µM* | -1% | 2.6µM* | 5.2µM* | 6.5µM* | ?
Cc1cccc(-n2nnnc2SCC(=O)c2cc(C)n(CC3CCCO3)c2C)c1 (centres undefined) | i | -4% | ? | ? | -1% | -18%
O=C(c1ccco1)N1CCN(C(=O)c2ccc(-c3ccc([N+](=O)[O-])cc3)o2)CC1 | . | -1% | . | ? | 23µM* | 7%
Cc1cc(C)cc(NC(=O)CSc2oc(-c3ccco3)nc2S(=O)(=O)c2ccc(Cl)cc2)c1 | i | . | ? | ? | 23µM* | .
CCCCOc1ncnc2c1[nH]c1ccc(F)cc12 | 18µM* | -5% | 6.5µM* | 8.2µM* | 9.2µM* | ?
CSc1ncnc2c1ncn2CCCNCc1ccc2c(c1)OCO2 | i | 7% | ? | -16% | 3% | -6%
Cc1cc2c(cc1C)-n1nnnc1C(N1CCCC1)C(=O)N2 (centres undefined) | i | 9% | i | -29% | -16% | 12%
O=C(O)c1ccccc1-c1ccccc1C(=O)Nc1ccc2c(c1)C(O)c1ccccc1-2 (centres undefined) | i | 4% | i | -1% | 2% | 10%
Cc1ccc(NS(=O)(=O)c2ccc(-n3cccn3)cc2)c(C)c1 | i | -17% | i | ? | 18µM* | 2%
Cc1cc(Br)cn2c(Cc3cccc(F)c3)c(-c3ccc(F)cc3)nc12 | 16µM* | -16% | i | ? | ? | ?
COc1cccc(-c2nc(=S)c3c(n2Cc2ccco2)CCCC3)c1 | i | ? | i | ? | 16µM* | ?
COc1cc(=O)[nH]c(SCC(=O)Nc2nc3c(s2)CCCC3)n1 | i | 3% | i | ? | 23µM* | 4%
C[C@]12C=CC(=O)C=C1CCC1C2CC[C@@]2(C)C1CCC21OCCO1 (some centres undefined) | i | -9% | i | ? | ? | -17%
O=C(CCn1c(=O)c2cccn2c2cccnc21)N1CCN(c2cccc(Cl)c2)CC1 | ? | 5% | i | 15µM* | 18µM* | 3%
CCOCCC(=O)Nc1ccc2c(c1)c(=O)n(C)n2C/C=C/c1ccccc1 | 6.5µM* | 4.1µM* | ? | 3.3µM* | 4.6µM* | ?
Cc1c(NC(=O)c2ccc(-c3ccc(F)cc3)o2)cccc1-c1nc2ncccc2o1 | i | . | i | 9.2µM* | 4.6µM* | .
CC12CCC(C(=O)N3CCN(C(c4ccccc4)c4ccccc4)CC3)(OC1=O)C2(C)C (centres undefined) | i | -16% | i | 18µM* | ? | 4%
COC(=O)c1ccccc1NC(=O)Nc1ccc(C(=O)N2CCCC2)cc1 | i | 4% | i | -19% | -3% | 2%
SMILES | KB-3-1 cytotox | HT1080 IDH1KD tx | KB-V1 cytotox | DT40 TDP1 no CPT | TDP1 cell CPT | HT1080NT lethal
COC(=O)c1c[nH]c2c1-c1cc(C(=O)OCc3ccccc3)n(S(=O)(=O)c3ccc(C)cc3)c1C(=O)C2=O | 2.9µM* | 21µM* | 5.8µM* | 0.58µM* | 0.58µM* | ?
Cc1ccc(S(=O)(=O)c2nc(-c3cccs3)oc2N2CCC(C)CC2)cc1 | i | . | ? | 10µM* | 23µM* | .
COc1cccc(Cn2c(C)c(CNCc3cccc(C)c3)c(C(=O)O)c2C)c1 | i | . | i | ? | -26% | .
O=C(Nc1ccc(F)cc1Cl)n1ncc2cc(Cl)ccc21 | i | . | ? | ? | ? | .
CC(=O)c1sc2c(c1OC(=O)c1ccc(Cl)cc1)c(=O)n(-c1ccccc1)c(=S)n2-c1ccccc1 | ? | ? | 15µM* | ? | ? | -19%
COc1ccc(C(=O)c2cn(Cc3ccccc3OC)c3cc4c(cc3c2=O)OCO4)cc1 | i | . | i | ? | ? | .
O=C(c1ccc(Cl)cc1)N1CCC(=O)N(C(CO)Cc2ccccc2)CC1 (centres undefined) | i | 0% | i | 8% | 5% | -2%
CCc1nc(N2CCOCC2)c(C#N)c2c1COC(C)(C)C2 | i | -4% | i | ? | ? | 0%
COc1ccc(CCCC(=O)N/N=C/c2cccc(OC)c2O)cc1C | ? | ? | ? | 1.6µM* | 1.8µM* | ?
COC(=S)N/C(=N\S(=O)(=O)c1ccc(Cl)cc1)c1ccccc1 | i | 28% | i | -1% | -10% | 13%
CCc1ccc(N=C2NC(=O)CC(C(=O)Nc3ccc(OC)cc3)S2)cc1 (centres undefined) | i | . | i | -17% | -28% | .
Cc1ccc2nc(-c3ccncc3)cc(C(=O)NCCc3ccc(F)cc3)c2c1 | i | -7% | ? | ? | ? | -3%
CNC(=O)CSc1cn(CC(=O)N(C(C)C)C(C)C)c2ccccc12 | i | 8% | i | -8% | 1% | 26%
CCCN(CCC)S(=O)(=O)c1ccc(C(=O)N2CCC(=O)c3ccccc32)cc1 | i | -3% | i | 23µM* | ? | -4%
CN(C(=O)CSc1nc2ccc(NC(=O)c3cccs3)cc2s1)c1ccccc1 | i | . | ? | 16µM* | 23µM* | .
